From PubChem BioAssay
Calls of active or inactive are those of the source.

Assays:
Albumin (Bos taurus) = Albumin (Bos taurus) (UniProt P02769); test: bovine serum albumin binders on microarray, profiling panel, artefact control for SMM control protein annotation, biochemical, small-molecule microarray, Alexa647 label, 635/667 nm fluorescence (AID 1118); conditions: BSA-A647 binding, fluorescence 635 nm, higher = more signal;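 further: score merges 667 nm emission intensity and signal-to-noise per printed compound spot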
[1] = small-molecule microarray binders of probe aXIP, primary screen, biochemical, NeuroSMM set, 635/667 nm fluorescence (AID 1119); conditions: higher = more signal, called active from +8 up or from −8 down;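 further: probe is the protein aXip251-270 applied at 1 µg/mL to compound-printed slides; binding of probe to printed compounds measured as 667 nm fluorescence plus signal to noise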
[2] = small-molecule binders of probe aNOTCH3, primary screen, biochemical, small-molecule microarray, 635/667 nm fluorescence (AID 1120); conditions: higher = more signal;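 further: probe is a biotin-tagged antibody raised against NOTCH3 rather than NOTCH3 protein; score merges spot fluorescence near 667 nm with spot signal to noise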
[3] = small-molecule binders of probe aNOTCH2, primary screen, biochemical, small-molecule microarray, 635/667 nm fluorescence (AID 1121); conditions: higher = more signal;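 further: score merges feature fluorescence read at 667 nm with its signal to noise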
[4] = molecular target: Carbonic anhydrase 2 (Homo sapiens) (UniProt P00918); test: CAII small-molecule binders, profiling panel, biochemical, small-molecule microarray, Alexa647-labelled CAII (AID 1122); conditions: CAII-A647 binding fluorescence, higher = more signal
[5] = COS7 lysate on small-molecule microarray, probe aHis, 635 nm (AID 1123); conditions: COS7 cell lysate, fluorescence, higher = more signal;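 further: z-score combines 667nm fluorescence intensity with signal-to-noise per printed compound spot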
[6] = compound binding in COS7 lysate, probe aLAP1, primary screen, cell lysate, small-molecule microarray (AID 1124); conditions: probe aLAP1, fluorescence, higher = more signal;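 further: lysate comes from COS7 cells expressing LAP1 and is applied at 0.3 µg/mL; score merges spot fluorescence near 667 nm with signal-to-noise over triplicate slides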
Sam68 (KHDRBS1) = test: Sam68 small-molecule binders, primary screen, biochemical, small-molecule microarray, 635 nm fluorescence (AID 1125); conditions: small-molecule microarray binding, higher = more signal;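 further: score merges 667 nm channel intensity with signal to noise over triplicate slides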
[7] = system: Chordin-like protein 2 (CHRDL2); test: CHRDL2 small-molecule binders, primary screen, biochemical, small-molecule microarray, 635 nm fluorescence (AID 1126); conditions: small-molecule microarray binding, fluorescence 635 nm; higher = more signal;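 further: printed compound slides probed with Chrdl2 protein at 4 µg/mL for 1 h at 4 C; score merges 667 nm emission intensity with signal to noise over three replicate slides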
[8] = molecular target: Concanavalin-A (Canavalia ensiformis) (UniProt P02866); test: ConA small-molecule binders, primary screen, artefact control for SMM control protein annotation, biochemical, small-molecule microarray, Alexa647 label, 635 nm (AID 1127); conditions: ConA-A647 binding fluorescence, higher = more signal;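 further: z combines 667 nm emission intensity with signal-to-noise across three replicate slides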
[9] = anti-His antibody binders, primary screen, artefact control for SMM control protein annotation, biochemical, small-molecule microarray, 635 nm fluorescence (AID 1128); conditions: anti-His Alexa647 antibody binding, higher = more signal;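 further: score merges feature fluorescence with signal-to-noise for each printed compound spot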
[10] = system: Human papillomavirus type 1a E7 protein (residues 1-88); test: HPV1a E7 small-molecule binders, primary screen, biochemical, small-molecule microarray, residues 1-88, 635 nm (AID 1129); conditions: small-molecule microarray binding, fluorescence 635 nm; higher = more signal
[11] = molecular target: Focal adhesion kinase 1 (Homo sapiens) (UniProt Q05397); test: small-molecule microarray binders of FAK, primary screen, biochemical, 635/667 nm fluorescence, BSA, DTT (AID 1130); conditions: PTK2 binding, 635 nm fluorescence, higher = more signal;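 further: composite of spot emission at 667 nm and signal to noise over triplicate slides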
[12] = system: Fibrinogen (Alexa647-labelled); test: fibrinogen binders on compound microarrays, profiling panel, artefact control for SMM control-protein annotation, biochemical, small-molecule microarray, 635/667 nm fluorescence (AID 1131); conditions: fibrinogen-A647 binding fluorescence, higher = more signal;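 further: z-score merges 667 nm fluorescence with per-spot signal-to-noise over triplicate slides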
[13] = molecular target: Follistatin (Homo sapiens) (UniProt P19883); test: follistatin binders on small-molecule microarrays, primary screen, biochemical, small-molecule microarray, 635/667 nm fluorescence (AID 1132); conditions: FST binding, 635 nm fluorescence, higher = more signal
[14] = molecular target: Fibroblast growth factor 2 (Homo sapiens) (UniProt P09038); test: FGF2 binders on small-molecule microarrays, primary screen, biochemical, small-molecule microarray, 635/667 nm fluorescence (AID 1133); conditions: small-molecule microarray binding, FGF2, fluorescence 635/667; higher = more signal
[15] = mitochondrial membrane potential change in A549 cells, profiling panel, cell-based, JC-1 fluorescence, basal, 24 h, 100 nL (AID 1138); conditions: higher = more signal;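 further: A549 lung adenocarcinoma cells under basal conditions with no added stimulus; test concentration not given here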
Lefty1 = Lefty1 binders on small-molecule microarrays, primary screen, biochemical, small-molecule microarray, 635/667 nm fluorescence (AID 1139); conditions: small-molecule microarray binding, fluorescence 635/667; higher = more signal
[16] = system: wheat germ agglutinin (Triticum aestivum), Alexa647-labelled; test: wheat germ agglutinin binders on compound microarrays, profiling panel, artefact control for SMM control-protein annotation, biochemical, small-molecule microarray, 635/667 nm fluorescence (AID 1140); conditions: WGA-A647 binding, 635 nm fluorescence, higher = more signal;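 further: score merges 667 nm feature emission with signal to noise over triplicate slides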
[17] = molecular target: Luciferin 4-monooxygenase (Photinus pyralis) (UniProt P08659); test: firefly luciferase enzyme inhibitors, primary screen, biochemical, luminescence, purified enzyme, 2006 set (AID 1141); conditions: SteadyGlo luminescence, 30 min, higher = more signal, called active from +8 up or from −8 down;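 further: cell-free assay with purified firefly luciferase at 100 ng per well in PBS; test concentration not given here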
Sequence of Luciferin 4-monooxygenase (Photinus pyralis) (P08659 whole entry, looked up): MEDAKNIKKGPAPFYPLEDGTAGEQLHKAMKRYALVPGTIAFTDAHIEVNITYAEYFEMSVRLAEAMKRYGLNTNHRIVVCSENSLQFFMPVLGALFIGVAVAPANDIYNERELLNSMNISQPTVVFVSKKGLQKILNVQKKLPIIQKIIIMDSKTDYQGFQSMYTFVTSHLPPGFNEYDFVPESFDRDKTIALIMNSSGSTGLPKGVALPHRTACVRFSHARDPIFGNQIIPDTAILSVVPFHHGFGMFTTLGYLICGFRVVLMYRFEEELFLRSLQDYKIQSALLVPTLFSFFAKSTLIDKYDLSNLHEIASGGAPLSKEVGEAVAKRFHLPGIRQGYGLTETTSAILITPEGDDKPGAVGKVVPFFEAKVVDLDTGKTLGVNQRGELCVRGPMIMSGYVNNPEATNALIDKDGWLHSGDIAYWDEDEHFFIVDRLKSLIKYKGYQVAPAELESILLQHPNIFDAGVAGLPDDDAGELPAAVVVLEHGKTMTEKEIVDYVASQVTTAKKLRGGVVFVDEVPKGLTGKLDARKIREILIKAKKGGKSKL

Sequence of Fibroblast growth factor 2 (Homo sapiens) (P09038 whole entry, looked up): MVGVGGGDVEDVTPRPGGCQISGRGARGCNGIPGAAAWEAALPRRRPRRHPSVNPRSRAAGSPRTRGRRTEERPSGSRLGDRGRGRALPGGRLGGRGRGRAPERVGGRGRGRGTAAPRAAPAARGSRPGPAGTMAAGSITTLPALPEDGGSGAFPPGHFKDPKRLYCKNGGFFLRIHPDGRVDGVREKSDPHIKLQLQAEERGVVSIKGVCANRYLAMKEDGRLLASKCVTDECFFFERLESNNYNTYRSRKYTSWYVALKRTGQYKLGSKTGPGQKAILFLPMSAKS
Sequence of Albumin (Bos taurus) (P02769 whole entry, looked up): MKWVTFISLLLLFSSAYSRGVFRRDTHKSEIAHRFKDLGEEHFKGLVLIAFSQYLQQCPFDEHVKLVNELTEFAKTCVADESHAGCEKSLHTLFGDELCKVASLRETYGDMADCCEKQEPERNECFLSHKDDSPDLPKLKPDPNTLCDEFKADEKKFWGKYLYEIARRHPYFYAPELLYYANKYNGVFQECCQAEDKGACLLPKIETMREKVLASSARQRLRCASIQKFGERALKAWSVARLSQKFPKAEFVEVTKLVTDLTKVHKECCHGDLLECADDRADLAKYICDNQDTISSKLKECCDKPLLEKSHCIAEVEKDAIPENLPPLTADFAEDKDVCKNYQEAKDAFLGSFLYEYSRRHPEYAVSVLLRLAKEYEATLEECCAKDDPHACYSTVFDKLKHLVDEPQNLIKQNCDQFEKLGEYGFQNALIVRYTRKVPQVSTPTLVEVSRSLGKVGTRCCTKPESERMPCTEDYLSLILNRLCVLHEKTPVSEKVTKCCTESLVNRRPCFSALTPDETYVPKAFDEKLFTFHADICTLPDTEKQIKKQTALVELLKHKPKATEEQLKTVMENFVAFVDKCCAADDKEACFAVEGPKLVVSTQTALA
Sequence of Concanavalin-A (Canavalia ensiformis) (P02866 whole entry, looked up): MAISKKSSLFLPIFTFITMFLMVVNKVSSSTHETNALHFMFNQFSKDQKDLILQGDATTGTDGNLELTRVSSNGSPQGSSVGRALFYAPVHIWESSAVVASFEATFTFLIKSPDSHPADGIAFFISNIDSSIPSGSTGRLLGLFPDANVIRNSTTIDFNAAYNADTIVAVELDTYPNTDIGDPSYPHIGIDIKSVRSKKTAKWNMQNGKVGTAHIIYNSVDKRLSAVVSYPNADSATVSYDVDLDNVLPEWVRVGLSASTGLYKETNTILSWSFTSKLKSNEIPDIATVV
Sequence of Follistatin (Homo sapiens) (P19883 whole entry, looked up): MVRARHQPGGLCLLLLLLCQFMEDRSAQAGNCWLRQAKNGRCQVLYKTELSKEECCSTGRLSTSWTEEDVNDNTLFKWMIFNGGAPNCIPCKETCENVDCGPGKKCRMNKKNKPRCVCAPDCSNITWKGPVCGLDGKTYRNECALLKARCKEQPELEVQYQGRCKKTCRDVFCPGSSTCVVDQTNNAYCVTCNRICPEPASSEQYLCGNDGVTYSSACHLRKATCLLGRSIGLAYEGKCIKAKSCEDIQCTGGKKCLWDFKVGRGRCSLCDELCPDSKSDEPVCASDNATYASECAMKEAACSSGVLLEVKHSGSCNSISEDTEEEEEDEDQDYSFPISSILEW
Sequence of Focal adhesion kinase 1 (Homo sapiens) (Q05397 whole entry, looked up): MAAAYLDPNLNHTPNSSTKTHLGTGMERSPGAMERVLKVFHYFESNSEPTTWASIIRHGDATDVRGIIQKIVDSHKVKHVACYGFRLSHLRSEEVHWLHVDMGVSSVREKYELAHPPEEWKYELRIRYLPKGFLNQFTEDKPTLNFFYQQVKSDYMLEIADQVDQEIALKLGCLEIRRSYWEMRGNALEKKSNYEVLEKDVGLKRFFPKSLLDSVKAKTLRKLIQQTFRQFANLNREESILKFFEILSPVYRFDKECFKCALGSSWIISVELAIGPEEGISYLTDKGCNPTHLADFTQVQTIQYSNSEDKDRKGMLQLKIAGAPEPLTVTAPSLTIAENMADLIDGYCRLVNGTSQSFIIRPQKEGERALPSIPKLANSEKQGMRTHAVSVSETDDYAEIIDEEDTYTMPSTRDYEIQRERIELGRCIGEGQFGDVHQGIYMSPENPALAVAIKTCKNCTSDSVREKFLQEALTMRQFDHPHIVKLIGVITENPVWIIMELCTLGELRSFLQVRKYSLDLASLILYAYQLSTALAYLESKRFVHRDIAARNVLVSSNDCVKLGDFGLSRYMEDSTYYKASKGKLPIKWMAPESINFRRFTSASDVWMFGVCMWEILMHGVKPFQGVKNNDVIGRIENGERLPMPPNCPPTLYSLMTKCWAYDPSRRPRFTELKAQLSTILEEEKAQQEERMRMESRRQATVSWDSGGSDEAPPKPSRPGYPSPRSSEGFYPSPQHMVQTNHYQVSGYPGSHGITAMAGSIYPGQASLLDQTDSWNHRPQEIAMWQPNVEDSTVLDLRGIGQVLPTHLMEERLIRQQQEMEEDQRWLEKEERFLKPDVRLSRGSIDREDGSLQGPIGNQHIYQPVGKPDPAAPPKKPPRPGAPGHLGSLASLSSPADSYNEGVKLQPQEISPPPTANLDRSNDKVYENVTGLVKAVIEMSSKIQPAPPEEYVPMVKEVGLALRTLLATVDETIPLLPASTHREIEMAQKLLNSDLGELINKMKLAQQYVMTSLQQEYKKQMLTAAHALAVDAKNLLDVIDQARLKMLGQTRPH

| SMILES | composite z-score (Albumin (Bos taurus)) | composite Z-score [1] | composite z-score [2] | composite z-score [3] | composite z-score [4] | composite z-score [5] | composite z-score [6] | composite z-score (Sam68 (KHDRBS1)) | composite z-score [7] | composite z-score [8] | composite z-score [9] | composite z-score [10] | composite z-score [11] | composite z-score [12] | composite z-score [13] | composite z-score [14] | z-score [15] | composite z-score (Lefty1) | composite z-score [16] | z-score [17] |
| --- | --- | --- | --- | --- | --- | --- | --- | --- | --- | --- | --- | --- | --- | --- | --- | --- | --- | --- | --- | --- |
| COCCNC(=O)OCC1CCCC2(CC(OC(=O)NCc3ccc4c(c3)OCO4)CC(CCC(=O)N[C@@H](C)C(=O)OC)O2)O1 (stereo not given in full) | 0.0746 | 0.161 (inactive) | -0.0164 | -0.0666 | 0.234 | 0.678 | -0.0692 | 1.3 | 0.454 | 1.02 | 0.721 | 0.885 | 0.136 | 0.592 | 0.752 | 1.13 | -0.397 | 1.3 | 0.139 | 0.89 (inactive) |
| C#CCCCON=C1C[C@@H](O)[C@@H](O)[C@@H]2[C@@H]3C(=O)N(CC)C(=O)[C@@H]3CC[C@@H]12 | -0.171 | -0.0844 (inactive) | 0.0779 | -0.108 | 0.231 | 0.248 | -0.0523 | 0.771 | 0.687 | 0.433 | 0.399 | 0.63 | -0.229 | 0.0609 | 0.759 | 0.672 | -0.39 | 0.289 | -0.0002 | 0.194 (inactive) |
| CCOC(=O)[C@H](CC(C)C)NC(=O)CCC1CC(OC(=O)NCc2cccc3ccccc23)CC2(CCCC(COC(=O)NCCCN3CCCC3=O)O2)O1 (stereo not given in full) | 0.247 | -0.122 (inactive) | -0.0328 | -0.108 | 0.581 | 0.444 | -0.0183 | 1.29 | 0.256 | 0.832 | 0.551 | 1.06 | 0.205 | 0.634 | 0.745 | 0.737 | -0.754 | 0.925 | 0.662 | 0.974 (inactive) |
| C#CCCCON=C1[C@H]2CCn3c(=O)n(C)c(=O)n3[C@H]2[C@H](O)[C@@H]2O[C@H]12 | -0.213 | -0.496 (inactive) | -0.0304 | -0.169 | -0.053 | 0.0971 | 0.723 | 0.406 | 0.833 | 0.543 | 0.196 | 0.746 | -0.103 | 0.615 | 0.72 | 0.916 | 1 | 0.363 | -0.0602 | -1.25 (inactive) |
| CCOC(=O)[C@H](Cc1ccccc1)NC(=O)CCC1CC(OC(=O)NCc2cccc3ccccc23)CC2(CCCC(COC(=O)NCc3cccc(C(F)(F)F)c3)O2)O1 (stereo not given in full) | 0.331 | 0.0898 (inactive) | -0.124 | -0.14 | 0.138 | 0.345 | 0.131 | 0.462 | -0.0424 | 0.187 | 0.419 | 0.565 | 0.219 | 0.193 | -0.0637 | 0.0858 | 1.94 | 0.0217 | 0.0961 | -0.114 (inactive) |
| O=C1C[C@@H](O)[C@@H](O)[C@@H]2[C@@H]3C(=O)N(C[C@@H]4CCCO4)C(=O)[C@@H]3CC[C@@H]12 | -0.0039 | -0.286 (inactive) | 0.0547 | -0.111 | -0.0061 | 0.725 | 0.181 | 0.666 | 0.348 | 0.852 | 0.318 | 0.476 | 0.181 | 0.517 | 0.848 | 0.657 | 0.52 | 0.42 | 0.208 | -0.658 (inactive) |
| Cc1cc2c(nc1C)CCCCN2CC(C)ON=C[C@@H](C)[C@H](OCc1ccccc1)C(C)C (stereo not given in full) | -0.256 | -0.77 (inactive) | -0.545 | -0.237 | -0.523 | -0.602 | -0.708 | -0.465 | -2.12 | -1.34 | 1.92 | -0.598 | -0.69 | -2.1 | -1.88 | -1.78 | -1.26 | -0.913 | -0.765 | -0.29 (inactive) |
| COc1cccc([C@H]2Oc3ccc(OC)cc3C(=NOC[C@@H](O)[C@H]3O[C@@H]4OC(C)(C)O[C@@H]4[C@H]3O)[C@@H]2O)c1 | 0.891 | -0.563 (inactive) | 0.0831 | -0.139 | -0.149 | 0.48 | 0.248 | 0.706 | 0.461 | 0.532 | -1.33 | 0.372 | 0.263 | 0.213 | 0.418 | 0.318 | -0.315 | 0.892 | -0.0123 | -4.03 (inactive) |
| O=C1C[C@@H](O)[C@@H](O)[C@@H]2[C@@H]3C(=O)N(c4cccc(Oc5ccccc5)c4)C(=O)[C@@H]3CC[C@H]12 | 0.332 | 0.454 (inactive) | -0.085 | -0.137 | -0.0963 | 0.104 | 0.183 | 0.21 | 0.455 | 0.505 | -0.0123 | 0.818 | -0.031 | 0.345 | 0.505 | 0.31 | 1.23 | 0.471 | 0.268 | -0.275 (inactive) |
| CC(=O)OC[C@H]1O[C@H](CCON=C2[C@H]3CCn4c(=O)n(-c5ccccc5)c(=O)n4[C@H]3[C@H](O)[C@@H]3O[C@H]23)C=C[C@@H]1OC(C)=O | 0.378 | 0.22 (inactive) | 0.348 | 0.088 | 0.127 | 0.343 | -0.0654 | 0.283 | 0.47 | -0.0333 | -0.405 | -0.169 | -0.749 | 0.366 | 0.334 | 0.594 | -0.297 | 0.397 | -0.0229 | 0.416 (inactive) |
